{"source": "paper PMC5540273", "about": "(PLoS ONE, 2017);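 note: KINOMEscan kinase panel screen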"}
{"test_system": "ZAP70", "conditions": "concentration: 1 μM, replicates: in singlicate; n = 1", "units": {"%Inh": "%"}}
{"smiles": "COC(=O)C(NC(=O)NC1CCN(c2ccnc(Nc3ccc(F)cc3)n2)C1)c1ccccc1", "note": "(centres unmarked) [GSK1379712]", "%Inh": 4}
{"smiles": "Cc1ccc(NC(=O)Nc2ccc(Cl)c(C(F)(F)F)c2)cc1-c1ccc(C(=O)Nc2ccncc2)cc1", "note": "[GSK1398470]", "%Inh": 0}
{"smiles": "COc1ccc(-c2coc3ccc(-c4nnc(C)o4)cc23)cc1", "%Inh": 18}
{"smiles": "COC(=O)c1cccc(NC(=O)NC2CCN(c3ccnc(Nc4ccc(OC)cc4)n3)C2)c1", "note": "(centres unmarked) [GSK1379746]", "%Inh": 0}
{"smiles": "CC(=O)c1c(C)c2cnc(Nc3ccn(C)n3)nc2n(C2CCCC2)c1=O", "%Inh": 0}
{"smiles": "CC(=O)c1c(C)c2cnc(Nc3ccc(N4CCNCC4)cn3)nc2n(C2CCCC2)c1=O", "%Inh": 0}
{"smiles": "CNC(=O)c1ccc(C)c(-n2c(C)cc(OCc3ccc(F)cc3F)c(Br)c2=O)c1", "%Inh": 0}
{"smiles": "FC(F)(F)c1ccccc1-c1cc(-c2c[nH]nc2-c2ccccn2)ccn1", "note": "[GW679396]", "%Inh": 0}
{"smiles": "CCn1c(-c2c(N)noc2C)nc2cnccc21", "note": "[SB-737856]", "%Inh": 0}
{"smiles": "Fc1ccc(-c2nn3cccc(F)c3c2-c2ccncc2)cc1", "note": "[GW475620]", "%Inh": 3}
{"smiles": "CS(=O)(=O)Cc1ccc(Nc2nccc(-c3c(-c4cccc(NC(=O)C5CCCCC5)c4)nn4ncccc34)n2)cc1", "note": "[GSK350559]", "%Inh": 22}
{"smiles": "CC(C)c1cc(-c2ccc3c(N)n[nH]c3c2)nc(N)n1", "note": "[GSK2250882]", "%Inh": 0}
{"smiles": "Nc1cccc(-c2ccc3c(N)n[nH]c3c2)n1", "note": "[GSK2192730]", "%Inh": 3}
{"smiles": "COc1nccc(-c2c(-c3ccc(F)cc3)ncn2CCCN2CCOCC2)n1", "note": "[SB-282852]", "%Inh": 31}
